Experimental data: PubChem BioAssay (NCATS)
Records with an inconclusive call do not appear. A call without a number means that no potency is given here. Active and inactive are the calls of the source. Calls come from the whole dose curve.

biological target: Estrogen receptor (Homo sapiens) (UniProt P03372); assay: qHTS assay for small molecule agonists of estrogen receptor alpha signaling (AID 588514); settings: ER-alpha-UAS-bla HEK293, beta-lactamase ratio, 18 h; series mostly up to 76.8 µM; note: nearly all actives have a fitted effect of over 70% in size
Description: NIH Chemical Genomics Center [NCGC]
U.S. Environmental Protection Agency [EPA]
National Institutes of Environmental Health Sciences [NIEHS]
National Toxicology Program [NTP]
Estrogen receptor alpha (ER-alpha) is an important member of nuclear hormone receptors. ER-alpha plays important role in breast cancer as well as in other women's health issues. The majority of breast cancers is estrogen receptor (ER) positive and depends on estrogen for growth. There is also growing concern for some of environmental chemicals which may contribute the increasing the incidence of breast cancer. Therefore, it is important to understand the effect of environmental chemicals in ER-alpha signaling pathway.
NCGC Assay Protocol Summary
Using a beta-lactamase reporter-gene under control of the ER response element, a cell-based assay [ER-alpha-UAS-bla GripTiteTM cell-Based Assay from Invitrogen] was used to measure ER-alpha signaling pathway in agonist mode. ER-alpha-UAS-bla-GripTite HEK 293 cells were used with assay medium containing 2% charcoal/dextran treated FBS, 0.1 mM NEAA and 1 mM sodium pyruvate. Cells were cultured in this assay medium overnight in the flasks before the assay. The assay was performed in clear bottom black Greiner 1536-well plates. 17-beta-estradiol was used as a positive control in the screen. Library compounds were measured for their ability to either stimulate the reporter gene activity. Compounds were screened in a titration series in 1536-well format. […] Data was normalized relative to 17-beta-estradiol control (20 nM, 100%), and DMSO only wells (basal, 0%). Concentration-response titration points for each compound were fitted to the Hill equation yielding concentrations of half-maximal stimulation (EC50) and maximal response (efficacy) values.
qHTS protocol for ER-alpha beta-lactamase assay in agonist mode
[Step] [Parameter] [Value] [Description]
1. Reagent; 6 uL; 5000 cells/well
2. Incubation; 37 C for 4 hrs
4. Controls (17-beta-estradiol); 23 nL
- Dose response, start 1uM, 1:3 dilutions with duplicates
- Two columns with 20 and 0.5 nM (final) concentration.
5. Incubation; 37 C for 18 hrs
6. Detection reagent; 1 uL of CCF4-dye
7. Incubation; RT for 2 hrs
8. Detection; Fluorescence; Envision plate reader or Acumen plate reader

Estrogen receptor (Homo sapiens), sequence (P03372 whole entry, looked up): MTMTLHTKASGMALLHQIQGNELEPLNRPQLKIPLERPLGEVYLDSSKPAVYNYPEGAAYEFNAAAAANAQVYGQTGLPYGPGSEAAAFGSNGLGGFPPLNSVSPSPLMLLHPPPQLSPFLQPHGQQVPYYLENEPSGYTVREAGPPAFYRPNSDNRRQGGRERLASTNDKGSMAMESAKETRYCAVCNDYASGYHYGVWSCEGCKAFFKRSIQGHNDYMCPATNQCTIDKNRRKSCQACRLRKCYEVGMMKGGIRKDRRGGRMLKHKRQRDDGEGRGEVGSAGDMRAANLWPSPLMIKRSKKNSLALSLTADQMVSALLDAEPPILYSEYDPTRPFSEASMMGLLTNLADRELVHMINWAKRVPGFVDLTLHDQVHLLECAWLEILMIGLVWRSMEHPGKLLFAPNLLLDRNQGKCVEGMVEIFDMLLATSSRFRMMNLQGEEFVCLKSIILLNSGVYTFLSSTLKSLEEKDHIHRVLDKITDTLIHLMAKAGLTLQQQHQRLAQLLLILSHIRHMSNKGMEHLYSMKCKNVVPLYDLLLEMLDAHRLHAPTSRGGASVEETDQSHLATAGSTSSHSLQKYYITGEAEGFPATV

SMILES	Potency
Cc1cscn1	inactive
CN(C)CCCCl	inactive
O=C(O)c1cc(Cl)cc(Cl)c1	inactive
CCOCC(=O)O	inactive
C=CCCCCCC	12.6 µM (active)
FC(F)(F)c1cccc(Cl)c1	inactive
Cc1cccc(C(=O)O)c1[N+](=O)[O-]	inactive
CC(C)CCOC(=O)/C=C/c1ccccc1	inactive
Cc1ccc2oc(=O)ccc2c1	inactive
CC#N	inactive
CCOc1ccc(NC(C)=O)cc1N	inactive
Cc1ccc2cccnc2c1	inactive
CCCCCCC(=O)O	inactive
CC(CCl)OC(C)CCl (stereo not given)	inactive
CCCCC(CC)COCC1CO1 (stereo not given)	inactive
C=CCCC	inactive
CCNc1cc(O)ccc1C	inactive
CCCCCCCN	inactive
Cc1ccc(C#N)cc1	inactive
CC(C)=CCl	inactive

SMILES	Potency
Cc1cccc(C(=O)O)c1	inactive
NC(=O)c1cccc([N+](=O)[O-])c1	inactive
CO[Si](CCCNCCC[Si](OC)(OC)OC)(OC)OC	inactive
Nc1cc(Cl)c(N)c(Cl)c1	inactive
C=C(C)C(=O)OCCCCCCCCCC	inactive
Cc1ccccc1C#N	inactive
O=C(O)c1ccc(Cl)cc1Cl	inactive
FB(F)F	inactive
C[C@@H]1CC2(OC3C[C@@]4(C)C5=CC[C@H]6C(C)(C)C(O[C@@H]7OC[C@@H](O)[C@H](O)[C@H]7O)CC[C@@]67C[C@@]57CC[C@]4(C)C31)OC(O)C1(C)OC21 (stereo not given in full)	inactive
CNC(=O)N(c1ccccc1)c1ccccc1	inactive
CCCCN(CCO)CCCC	inactive
Nc1cc([N+](=O)[O-])ccc1C(=O)O	inactive
O=C1OC(=O)c2cc([N+](=O)[O-])ccc21	inactive
[O-]/[N+](=N\O)c1ccccc1	inactive
CCC(C)(C)C(=O)O	inactive
Nc1ccc([N+](=O)[O-])c(N)c1	inactive
CCOc1cc(OCC)c(C(C)=O)cc1OCC	inactive
CCCCCCCCCCCCC1CO1 (stereo not given)	inactive
CCCC(Cl)CCCC(Cl)CCC(Cl)CCC(Cl)CCC(Cl)CCCC(Cl)CCC (stereo not given)	inactive
Nc1cccc(S(=O)(=O)O)c1	inactive
